Bioassay records as filed in PubChem.
Six1-Eya2 inh: qHTS Assay for Inhibitors of the Six1/Eya2 Interaction; AlphaScreen GST-Six1/His-Eya2 binding, biochemical; hits give low values; activity change, % (concentration not given with the values); 360,000 compounds, 0.56% hits; AID 651725, 2012; in the data active = activity change below about -65%; inconclusive = mostly about -30% to -63%
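Six1/Eya2 binding was read as AlphaScreen signal after compounds were pinned into GST-Six1 plus His-tagged Eya2 (5X stock 250/500 nM) in pH 8.0 Tris/NaCl/TCEP buffer, beads added, then incubated 1 h, 37 C, dark.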
CtBP-E1A inh: qHTS Assay for Inhibitors of the CtBP/E1A Interaction; 340,000 compounds, 0.49% hits; activity change, % (no concentration beside the values); AlphaScreen GST-E1A/His-CtBP binding, 1536-well; hits give low values; CtBP / adenovirus E1A interaction (AlphaScreen); in the data active = activity change below about -65%; inconclusive = mostly about -30% to -63%
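GST-E1A and His-tagged CtBP (125 nM each as 5X stock) were preincubated with pin-transferred compound for 2 h at 37 °C in the dark, then glutathione donor and nickel acceptor beads were added for 1 h before AlphaScreen reading.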
DT40 TDP1 no CPT: qHTS for Inhibitors of human tyrosyl-DNA phosphodiesterase 1 (TDP1): qHTS in cells in absence of CPT. DT40 Tdp1-/- hTDP1 cells, no CPT, ATP luminescence, 48 h. Potency, µM (top dose mostly 46.2 µM), usual class: inhibitors. 420,000 compounds, 15% hits. AID 686978, 2013; also: nearly all actives have a fitted effect of over 55% in size
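Growth kinetics read by CellTiter-Glo luminescence after ≥48 hr at 37 °C. Cells: DT40 Tdp1-/- stably carrying human TDP1, 400 per well, compound exposure in the absence of CPT (DMSO vehicle).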
TDP1 block: qHTS Assay for Inhibitors of Tyrosyl-DNA Phosphodiesterase (TDP1). Tyrosyl-DNA phosphodiesterase 1 (Homo sapiens), Q9NUW8. recombinant TDP1, AlphaScreen DNA substrate cleavage. Potency, µM (highest dose often 130 µM), usual class: inhibitors. 350,000 compounds, 0.28% hits; also: nearly all actives have a fitted effect of over 40% in size
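AlphaScreen read-out: signal falls as enzyme removes the 3' tyrosine-FITC from a 5'-biotinylated DNA oligo (15 nM, 5 min, RT). Enzyme was E. coli-made recombinant Tdp1 at 1 nM, exposed to compound for 15 min beforehand; beads 10 ug/ml, 10 min.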
IL-1B inflam inh: qHTS for Inhibitors of Inflammasome Signaling: IL-1-beta AlphaLISA Primary Screen | THP-1 LPS/ATP IL-1B secretion, AlphaLISA, 16 h; hits give low values | activity change, % at 57.5 µM | 360,000 compounds, 4.7% hits | AID 743279, 2014; in the data active = activity change below about -50%; inconclusive = mostly about -30% to -49%
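THP-1 cells pretreated 1 hr with compounds (up to 57.5 uM final), then stimulated with LPS (250 ng/mL final) plus ATP (1.25 mM final); secreted IL-1B measured by AlphaLISA after 16 hr, decreased signal indicating inhibition.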
TDP1 cell CPT: qHTS for Inhibitors of human tyrosyl-DNA phosphodiesterase 1 (TDP1): qHTS in cells in presence of CPT; 420,000 compounds, 12% hits; chicken DT40 Tdp1-/-;hTDP1 cells + 20 nM CPT, ATP luminescence, 48 h; Potency, µM (top dose mostly 46.2 µM), most hits filed as inhibitors; also: nearly all actives have a fitted effect of over 55% in size
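Chicken DT40 Tdp1-/- cells complemented with human TDP1, 400 cells/well, exposed to compounds plus 20 nM camptothecin for at least 48 h at 37 C; viability read as ATP content by CellTiter-Glo luminescence.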
Each line names hits and unclear results; the compound was inactive in the other large screens. Most compounds without a hit are left out; they make up all but 18% or so of the library. Unless noted, calls follow the shape of the dose curve; as a rule, active = well fitted curve in the direction sought with a large enough effect; inconclusive = small, poorly fitted or top-dose-only effect, or another doubt; inactive = no such curve, though single readings can be large; an effect the other way counts as inactive or inconclusive.

O=C(Cn1ncc(Cl)c(Cl)c1=O)NC1CCS(=O)(=O)C1 (centres undefined)	DT40 TDP1 no CPT 21µM, TDP1 cell CPT 23µM (no result: TDP1 block)
COc1cc(NC(=O)[C@H]2CCCN2S(=O)(=O)c2cccc3cccnc23)cc(OC)c1OC	DT40 TDP1 no CPT inconclusive, TDP1 cell CPT 15µM
CCOc1c(Br)cc(C2CC(=O)Nc3cc(OC)c(OC)cc32)cc1OC (centres undefined)	DT40 TDP1 no CPT 23µM, TDP1 cell CPT inconclusive
Oc1ccc(/C=N/Nc2ccnc3cc(Cl)ccc23)c(O)c1	DT40 TDP1 no CPT inconclusive, IL-1B inflam inh inconclusive, TDP1 cell CPT inconclusive
CCC(C)NC(=O)c1csc2c1CCCCC2 (centres undefined)	none
Cc1cccc(NC(=O)c2nc[nH]c2C(=O)N2CCN(C(=O)OC(C)(C)C)CC2)c1	DT40 TDP1 no CPT inconclusive, TDP1 cell CPT 21µM
CCn1c(NC(=O)c2ccc(COc3ccc(C)cc3[N+](=O)[O-])o2)nc2ccccc21	DT40 TDP1 no CPT inconclusive, TDP1 cell CPT 16µM
Cc1ccc(C(=O)C2CCN(CC(=O)NC3CCCC3)CC2)cc1	none
Cc1cccc(NC(=O)c2ccccc2OCC(=O)c2ccccc2)c1	DT40 TDP1 no CPT 16µM, IL-1B inflam inh inconclusive, TDP1 cell CPT inconclusive
O=C(Nc1nc2ccccc2s1)c1ccccc1[N+](=O)[O-]	none
Cc1cc(NC(=O)c2oc3c(c2C)-c2[nH]ncc2CC3)ccc1Br	DT40 TDP1 no CPT 18.4µM, TDP1 cell CPT inconclusive (no result: Six1-Eya2 inh, CtBP-E1A inh, IL-1B inflam inh)
CCOC(=O)c1nnn2c1nc(N1CCCCC1)c1ccccc12	DT40 TDP1 no CPT inconclusive, TDP1 cell CPT inconclusive (no result: IL-1B inflam inh)
Cc1ncsc1CCOC(=O)C12CC3CC(CC(C3)C1)C2	none
Cc1ccccc1CNC(=O)C1CCC(=O)N(C2CC2)C1 (centres undefined)	none
O=C(NCc1nnc(SCC(=O)N2CCN(c3ccccc3)CC2)o1)c1ccc(F)cc1	DT40 TDP1 no CPT 20.6µM, TDP1 cell CPT inconclusive
O=C(NC(=S)NCc1ccccc1)C1CCCCC1	DT40 TDP1 no CPT 21µM, TDP1 cell CPT 18µM
CN(C)CC(C)(O)c1ccc2c(c1)CN(Cc1cccn1-c1ncccn1)CCO2 (centres undefined)	none (no result: Six1-Eya2 inh, CtBP-E1A inh, TDP1 block, IL-1B inflam inh)
O=C(N[C@@H](Cc1ccccc1)C(=O)OCc1ccccc1)c1nc[nH]c1C(=O)NC(c1ccccc1)c1ccccc1	DT40 TDP1 no CPT inconclusive, TDP1 cell CPT inconclusive
CCOc1ccc(-c2nc(N)ncc2Oc2cccc(OC)c2)c(O)c1	DT40 TDP1 no CPT 18µM, IL-1B inflam inh inconclusive, TDP1 cell CPT inconclusive
CCC(=O)N(C1=C(NC(C)C)C(=O)c2ccccc2C1=O)C(C)C	DT40 TDP1 no CPT 9.2µM, TDP1 cell CPT 21µM (no result: TDP1 block)
CC(C)[C@H](NC(=O)[C@@H]1Cc2ccccc2CN1C(=O)OC(C)(C)C)C(=O)NC1CCCC1	none (no result: CtBP-E1A inh)
Cc1ccc(C(=O)COC(=O)CCC(=O)NC2CCCCC2)cc1[N+](=O)[O-]	none
COc1ccc(-c2[nH]c3ccccc3c2SCCNC(=O)c2ccccc2)cc1	DT40 TDP1 no CPT 9.2µM, TDP1 cell CPT 13µM
CC(=O)c1c(C)[nH]c(C(=O)OCC(=O)c2c(N)n(CC(C)C)c(=O)n(C)c2=O)c1C	DT40 TDP1 no CPT 23.1µM, TDP1 cell CPT inconclusive (no result: CtBP-E1A inh)
COCCCNS(=O)(=O)c1ccc(SC)cc1	DT40 TDP1 no CPT inconclusive
CCOC(=O)COc1cccc2c(=O)n(CC(=O)N3CCCCC3)ccc12	none (no result: TDP1 block)
CCCNC(=O)c1cc(C2CCCN(S(=O)(=O)c3cccc4cccnc34)C2)on1 (centres undefined)	DT40 TDP1 no CPT inconclusive, TDP1 cell CPT 16µM (no result: TDP1 block)
COC(=O)c1cn(NC(=O)C2CCC(C)CC2)c(=O)c2ccccc12 (centres undefined)	none
N#Cc1cccc(NC(=O)N2CC3(CCN(C(=O)c4cccc(F)c4)CC3)C2)c1	none (no result: Six1-Eya2 inh, CtBP-E1A inh, TDP1 block, IL-1B inflam inh)
Cc1cnc(C(=O)NC2CC(C)(C)Cc3c2cnn3-c2ccccc2)cn1 (centres undefined)	DT40 TDP1 no CPT inconclusive, TDP1 cell CPT inconclusive
